The campaign covered roughly 1,400 compounds. About 30 (2%) were called active. A call without a number means that no potency is given here. About 15% were inconclusive and are not listed. This is one part of a sample in which actives are shown more often than they occur. Calls come from the whole dose curve; as a rule, active = well fitted inhibition curve with a large enough effect; inconclusive = small, poorly fitted or top-dose-only effect; inactive = flat fitted curve, though single readings scatter.
Assay: Firefly Luciferase Counterscreen for Inhibitors of ATXN expression
Conditions: luminescence; series mostly up to 57.5 µM
Excerpt: University of Utah School of Medicine, Salt Lake City, Utah
Spinocerebellar ataxia type 2 (SCA2) is a multisystem neurodegenerative disease caused by a dominantly acting mutation leading to expansion of a polyQ domain in the ataxin-2 protein (ATXN2). SCA2 patients develop progressive ataxia and later lose function in other neuronal systems. Prominent parkinsonian signs develop in some patients. Like many neurodegenerative disorders, no symptomatic or disease-modifying treatments are known.
The primary objective of the proposed research is to identify compounds inhibiting ATXN2 expression and to test them for efficacy in SCA2 mouse models. We have developed a cell-based assay paired with an in vivo mouse model using identical luciferase expression constructs. This approach takes advantage of an ATXN2-luciferase transgene, with the luciferase gene flanked by the upstream and downstream portions of the ATXN2 gene. Here we describe a 5-7 dose quantitative high thoroughput screen (qHTS) for compounds lowering ATXN2 expression. We screened the NIH Molecular Libraries Small Molecule Repository (MLSMR) and NCGC's mechanistically annotated (MIPE) and drug repurposing (NPC) collections of compounds for lowering expression of an ATXN2-luciferase reporter in HEK-293 cells. The assay is a multiplexed cell viability assay to ensure target reduction in the absence of cytotoxicity. Secondary qHTS assays included a CMV-luciferase reporter expressed in HEK-293 cells as well as a biochemical assay using recombinant luciferase to detect inhibitors of the reporter enzyme. Compounds that inhibit ATXN2 expression but is not cytotoxic were selected for confirmatory and secondary screens.
PROTOCOL TABLE (as described by Inglese J, Shamu CE and Guy RK. 2007)
SEQUENCE No. (e.g., 1, 2, 3, etc.); […] (e.g., Cells, Incubation, Reagent, etc.); VALUE; DESCRIPTION.
2; Compounds; 23 nL; Kalypsis pintool (Wako USA) equipped with a 1536-well pin head.
3; Enzyme; 1 uL; recombinant firefly luciferase (prepared in 50 mM Tris HCl pH7.5, 10 mM MgCl2, 0.05% BSA, 0.01% Tween20) at final concentration of 10 nM. Wells containing buffer only were used as control (set as 100% inhibition when normalizing data).
4; Incubation; 10 min; room temperature.
5; Detection; Luminescence; Viewlux plate reader (PerkinElmer).
NOTES (numbers refer to Sequence numbers above)
1. Luciferase substrate is added to 1536 well, Greiner white assay plate. Evaporation was prevented by covering assay plates with metal lids containing holes to allow gas diffusion.
2. Compounds were added in a dose response manner with the final concentrations of 57, 11.4, 2.28, 0.46, 0.091, 0.018, 0.0037 uM. Vehicle-only plates, with DMSO being pin-transferred to columns 5-48, were inserted uniformly at the beginning and the end of each library to monitor and record any shifts in assay performance.
3. Recombinant firefly luciferase (10 nM final concentration) is added to the assay plate.
5. End-point luminescence is then measured on the Viewlux (PerkinElmer) imager equipped with a clear emission filter using a 2 sec exposure.
Inglese J, Shamu CE and Guy RK, Reporting data from high throughput screening of small molecule libraries, Nature Chemical Biology, 2007, 3(8): 438-441. doi.org/10.1038/nchembio0807-438.
Potency is the fitted concentration of half-maximal effect.

SMILES	Potency
O=C(Nc1nc(-c2ccccc2)cs1)c1ccccc1NS(=O)(=O)c1ccc(F)cc1	28.2 µM (active)
COc1ccc(C(=O)Nn2c(SCC(=O)c3ccccc3)nc3ccccc3c2=O)cc1	7.08 µM (active)
O=C(CNC(=O)c1ccccc1F)N/N=C/c1cc(Br)ccc1OC(=O)/C=C/c1ccco1	inactive
CC(C)n1cnc2c(N(C)c3ccccc3)nc(N(CCN(C)C)Cc3ccccc3)nc21	inactive
COc1ccc(C(NC(=O)c2cccnc2)c2cc(Cl)c3cccnc3c2O)cc1OC (stereo unspecified)	inactive
C(=NN1CCCCCC1)c1ccc2ccccc2n1	0.1 µM (active)
COc1ccc(C(=O)NNC(=S)NC(=O)c2ccccc2)cc1	inactive
O=[N+]([O-])c1ccc(NC(c2ccccc2)c2ccc3cccnc3c2O)cc1 (stereo unspecified)	inactive
O=[N+]([O-])c1c(Nc2ccccn2)cc(Cl)c2nonc12	inactive
Cc1cc(C(=O)N/N=C/c2cc(Br)cc(Br)c2OC(=O)c2cccc(F)c2)n[nH]1	inactive
Clc1ccc2c(NCc3ccccc3)ccnc2c1	inactive
CC[C@H]1CN2CCc3cc(OC)c(OC)cc3C2C[C@@H]1C[C@H]1NCCc2cc(OC)c(OC)cc21 (stereo partly specified)	inactive
CC(=O)Nc1ccc(N(CC(O)Cn2c3ccccc3c3ccccc32)S(=O)(=O)c2ccc(C)cc2)cc1 (stereo unspecified)	inactive
CSCc1nnc(NC(=O)c2ccc(S(=O)(=O)N3CCCCC3C)cc2)o1 (stereo unspecified)	inactive
CC[n+]1c(/C=C/N(C)c2ccccc2)oc2ccc(F)cc21	inactive
O=C(CCCN1C(=O)/C(=C/c2ccccc2Cl)SC1=S)NNC(=O)c1ccc(Cl)cc1Cl	inactive
CCc1nc2ccc(C(=O)Nc3cccc(NS(C)(=O)=O)c3)cn2c1N(C)CCCc1ccccc1	inactive
CC1(C(=O)NCc2ccccc2Br)CCN1C(=O)Cc1ccc(-c2ccccc2)cc1 (stereo unspecified)	inactive
Cc1nc2c(OCc3cccc(Cl)c3)cccn2c1N(C)Cc1cccs1	inactive
Cc1cc(C(=O)N/N=C/c2c(CO)cnc(C)c2O)c2ccccc2n1	inactive
O=C1c2cccc3cc([N+](=O)[O-])cc(c23)C(=O)N1CCN1CCCC1	inactive
COc1cc(C(=O)NC(=S)NNC(=O)c2cnccn2)cc(OC)c1OC	inactive
COc1ccccc1Cc1c(-c2ccco2)nc2c(C)cc(Br)cn12	15.8 µM (active)
O=C(Nc1ccccc1C(=O)Nc1nnc(C(F)(F)F)s1)c1ccccc1Cl	22.4 µM (active)
O=C(Nc1ccc(OC(F)(F)F)cc1)N1CCN(c2ccnc3cc(Cl)ccc23)CC1	inactive
CCOC(=O)c1c(C)sc2c1N(C(=O)CN(CC)CC)c1cc(Cl)ccc1S2	inactive

— PubChem BioAssay AID1745846 (National Center for Advancing Translational Sciences (NCATS), 2022)
